Results on 14 molecules are retold here after PubChem BioAssay (EPA / NIEHS).

By AC50 is commonly meant the concentration giving half of the maximal activity seen.

Structures are written as SMILES. Activity calls are given as the source filed them. How the source made its calls: active means hit-call score of the fitted dose curve at least 0.9, where 1 is the maximum; inactive means score below 0.9.

Read-out in this test: Ezrin (EZR), EZR (gene 7430)
Description: LTEA_HepaRG_EZR: Life Technologies and Expression Analysis (LTEA) Assay for Ezrin (EZR) using HepaRG (AID 2283491). The following applies: mRNA level, 48 h; actives raise or lower the signal. The procedure: It is a marker of Cellular remodeling.Data from the assay component LTEA_HepaRG_EZR was analyzed into 1 endpoint. This assay endpoint, LTEA_HepaRG_EZR, was analyzed with bidirectional fitting relative to DMSO as the negative control and baseline of activity. Using a type of inducible reporter, measures of mRNA induction for gain or loss-of-signal activity can be used to understand regulation of transcription factor activity. To generalize the intended target to other relatable targets, this assay endpoint is annotated to the membrane protein intended target family, where the subfamily is Cellular remodeling.
A total of 1060 chemcials from the ToxCast library were tested in eight-point concentration-response experiments. Cell culture and cytotoxicity assays were conducted at Thermo Fisher Scientific's Custom Services facility (Madison, WI). A single lot of human HepaRG cells (Thermo Fisher Scientific, Frederick, MD) was used for the cell culture experiments. 96-well format collagen type I coated plates of human HepaRG cells were prepared using established methods. Briefly, cryopreserved HepaRG cells were thawed, plated at a density of approximately 100,000 cells/well in HepaRG Thaw, Plate, and General Purpose media (HPRG770, Thermo Fisher Scientific), and incubated for 48 hours. 0.5% DMSO was selected as vehicle control to balance the requisite need of DMSO in HepaRG cultures to maintain differentiation (for example, baseline metabolism, proportions of hepatocytes vs. cholangiocytes), while enabling further hepatic receptor pathway activation (for example, PXR and CAR) in response to chemical exposure. 48 hours after plating, the culture medium was replaced with HepaRG Serum-Free Incudtion Media. Cells were exposed to each test chemical in duplicate and maintained in CO2 incubators for another 48 hours. Chemical plates were thawed to room temperature and 200x concentrations of treatment groups were prepared. 8-point conentration-reponse curves were made with the highest exposure at 100 uM, followed by half-log dilutions, all in 0.5% DMSO. Each test plate contained variouse controls, induction positive controls (1mM phenobarbital), cytotoxicity positive controls ([…] aflatoxin B1), vehicle controls (0.5% DMSO), and total lysis controls (0.5% DMSO). Cell morphology images were taken using an Essen IncuCyte FLR automated microscope, with six 96-well plates imaged in about 24 minutes. Images were captured and exported and JPEG files. Spent culture media was transfered to black-well plates for the LDH assay, and remaining media was sorted at -80 C for later use. Cells were treated with RLT buffer and frozen until shipped for gene expression analysis. Total RNA was isolated from the cell suspension in 75 uL of Buffer RLT (Qiagen, Germantown, MD 20874) by Quintiles/Expression Analysis (Durham, NC) using a custom isolation procedure. Total RNA from each plate well was transferred to a preamplification plate. Fluidigm's 96.96 Dynamic ArrayTM (Fluidigm, Amsterdam, the Netherlands) technology was used for gene expression analyses by quantitative reverse transcription polymerase chain reaction (qRT-PCR, performed by Quintiles/Expression Analysis, Durham, NC)89. Standard TaqManTM Assays (Applied Biosystems/ThermoFisher Scientific, Foster City, CA) were used to assess the expression of 93 genes selected based on their selectivity and sensitivity to important hepatic receptors known to be modulated by environmental chemicals; importance in human hepatocyte functionality; and hepatotoxicity. Three "housekeeping" endogenous control genes were also included and used for normalization: actin beta (ACTB), Glyceraldehyde 3 phosphate dehydrogenase (GAPDH) and RNA Polymerase II Subunit A (POLR2A). qRT-PCR was conducted according to the manufacturer's protocol.
`CC(C)O.CC(C)O.OCCN(CCO)CCO.OCCN(CCO)CCO.[Ti]`: the molecule was called inactive.

For the molecule `CN(C)C(=S)S`, the molecule was classed as inactive.

With `Oc1c(Cl)cc(Cl)cc1Cl`, the molecule was classed as inactive.

As for `CCCCCCCCCCCCc1cccc(S(=O)(=O)O)c1`, the molecule was called inactive.

Turning to `Clc1cccc(Cl)c1`, the call was inactive.

`Cc1cc(C)cc(C)c1`: the molecule was called inactive.

Take `COc1ccccc1N`: the call was inactive.

Regarding `Clc1cccc(Cl)c1Cl`, the result was inactive.

Consider `Oc1cc(Cl)c(Cl)cc1Cl`, for which the call was inactive.

`OCCN(CCO)CCO`: the molecule was called inactive.

Take `O=C(O)C1(c2ccc3c(c2)OC[C@H](Cc2ccc(-c4ccccc4)cc2)[C@H]3O)CCCC1`: the AC50 is 63.1 µM (active).

For the molecule `N#Cc1cccnc1`, the molecule was classed as inactive.

On to `O=C(N[C@H]1CN2CCC1CC2)c1ccc2c(c1)OCCO2`, for which the molecule was called inactive.

As for `CC(C)(C)c1ccccc1O`, the call was inactive.
